Experimental data as given in PubChem BioAssay (EPA / NIEHS).
Activity calls are given as the source filed them. Rule for the calls: active = hit-call score of the fitted dose curve at least 0.9, where 1 is the maximum; inactive = score below 0.9.

What was measured:
[1] = read-out: Matrix Metallopeptidase 1 (MMP1), MMP1 (gene 4312); assay: BSK_hDFCGF_MMP1: BioMAP Diversity Plus: hDFCGF Assay for Matrix Metallopeptidase 1 (MMP1) Biomarker Activity (AID 2283064); conditions: primary human foreskin fibroblasts; actives raise or lower the signal
How it was run: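 ELISA read-out of MMP1 from human foreskin fibroblasts (primary skin cells), 24 h post-dose. Gain or loss of signal was fitted bidirectionally versus DMSO negative control; cytotoxicity was checked by SRB in parallel cultures.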

[2] = read-out: Vascular cell adhesion molecule 1 (VCAM1), VCAM1 (gene 7412); assay: BSK_hDFCGF_VCAM1: BioMAP Diversity Plus: hDFCGF Assay for Vascular cell adhesion molecule 1 (VCAM1) Biomarker Activity (AID 2283065); conditions: primary human foreskin fibroblasts; actives raise or lower the signal;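 for AC50: VCAM-1 protein level quantified by ELISA after 24 h chemical exposure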
How it was run: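 ELISA readout of VCAM-1 on human dermal fibroblast primary cultures, 24 h after chemical exposure. Gain or loss of signal fitted in both directions against DMSO baseline.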

[3] = read-out: Plasminogen activator inhibitor-1 (PAI1), SERPINE1 (gene 5054); assay: BSK_hDFCGF_PAI1: BioMAP Diversity Plus: hDFCGF Assay for Plasminogen activator inhibitor-1 (PAI1) Biomarker Activity (AID 2283066); conditions: primary human foreskin fibroblasts; actives raise or lower the signal
How it was run: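 Fibroblasts from human foreskin were treated with test chemical. After 24 h, PAI-1 was measured by ELISA. Activity was fitted in both directions relative to DMSO.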

[4] = read-out: Intercellular Adhesion Molecule 1 (ICAM1), ICAM1 (gene 3383); assay: BSK_KF3CT_ICAM1: BioMAP Diversity Plus: KF3CT Assay for Intercellular Adhesion Molecule 1 (ICAM1) Biomarker Activity (AID 2283067); conditions: primary human keratinocytes with fibroblasts; actives raise or lower the signal
How it was run: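 Cell-surface ICAM-1 was measured by ELISA 24 h after dosing primary human skin keratinocytes co-cultured with fibroblasts. Parallel SRB staining tracked overt cytotoxicity. Gain or loss of signal was fitted relative to DMSO.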

[5] = read-out: Interferon-gamma inducible Protein 10 (IP10), CXCL10 (gene 3627); assay: BSK_KF3CT_IP10: BioMAP Diversity Plus: KF3CT Assay for Interferon-gamma inducible Protein 10 (IP10) Biomarker Activity (AID 2283068); conditions: primary human keratinocytes with fibroblasts; actives raise or lower the signal
How it was run: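 In a primary skin co-culture of keratinocytes and fibroblasts, IP-10 is quantified by ELISA at 24 h after dosing. SRB staining of parallel wells monitors overt toxicity. Curves are fitted both directions against DMSO.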

[6] = BSK_KF3CT_SRB: Viability Assessment in the BioMAP Diversity Plus: KF3CT Assay (AID 2283069); conditions: primary human keratinocytes with fibroblasts;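 note: total protein by sulforhodamine B staining as a cytotoxicity measure; read 24 h after compound addition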
How it was run: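 SRB read-out at 560 nm (0.1% stain, TCA-fixed cells) gauges overt cytotoxicity in a human skin keratinocyte–fibroblast co-culture 24 h post-dosing. Signal change was fitted bidirectionally relative to DMSO control.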

[7] = read-out: Interleukin-1 alpha (IL1a), IL1A (gene 3552); assay: BSK_KF3CT_IL1a: BioMAP Diversity Plus: KF3CT Assay for Interleukin-1 alpha (IL1a) Biomarker Activity (AID 2283070); conditions: primary human keratinocytes with fibroblasts; actives raise or lower the signal
How it was run: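 Primary skin co-culture (keratinocytes, foreskin fibroblasts), 24 h exposure; ELISA for IL-1a; bidirectional curve fit vs DMSO.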

[8] = read-out: TIMP metallopeptidase inhibitor 2 (TIMP2), TIMP2 (gene 7077); assay: BSK_KF3CT_TIMP2: BioMAP Diversity Plus: KF3CT Assay for TIMP metallopeptidase inhibitor 2 (TIMP2) Biomarker Activity (AID 2283071); conditions: primary human keratinocytes with fibroblasts; actives raise or lower the signal
How it was run: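 Chemicals were dosed onto human skin primary co-cultures of keratinocytes and foreskin fibroblasts, and TIMP-2 was measured by ELISA after 24 hours. Activity in either direction was fitted relative to DMSO.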

[9] = read-out: Transforming growth factor beta 1 (TGFb1), TGFB1 (gene 7040); assay: BSK_KF3CT_TGFb1: BioMAP Diversity Plus: KF3CT Assay for Transforming growth factor beta 1 (TGFb1) Biomarker Activity (AID 2283072); conditions: primary human keratinocytes with fibroblasts; actives raise or lower the signal
How it was run: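 KF3CT co-culture (keratinocytes + fibroblasts), 24 h exposure → TGF-b1 ELISA → bidirectional fit, DMSO = baseline. Parallel SRB total-protein staining (0.1% SRB, 10% TCA fixation, 560 nm) for cytotoxicity.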

[10] = read-out: C-C motif chemokine 2 (Homo sapiens) (UniProt P13500); assay: BSK_KF3CT_MCP1: BioMAP Diversity Plus: KF3CT Assay for Monocyte Chemoattractant Protein 1 (MCP1/CCL2) Biomarker Activity (AID 2283073); conditions: primary human keratinocytes with fibroblasts; actives raise or lower the signal
How it was run: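 ELISA read-out of MCP-1, 24 h post-dose, in primary human skin keratinocytes co-cultured with fibroblasts. Parallel SRB staining monitors cytotoxicity; changes fitted both directions relative to DMSO.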

[11] = read-out: Matrix Metallopeptidase 9 (MMP9), MMP9 (gene 4318); assay: BSK_KF3CT_MMP9: BioMAP Diversity Plus: KF3CT Assay for Matrix Metallopeptidase 9 (MMP9) Biomarker Activity (AID 2283074); conditions: primary human keratinocytes with fibroblasts; actives raise or lower the signal;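 for AC50: MMP9 protein level quantified by ELISA in the co-culture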
How it was run: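 ELISA read-out of MMP-9 at 24 h post-dosing in a co-culture of human skin keratinocytes and foreskin fibroblasts. Gain or loss of signal was fitted in both directions against DMSO.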

[12] = read-out: urokinase plasminogen activator (uPA), PLAU (gene 5328); assay: BSK_KF3CT_uPA: BioMAP Diversity Plus: KF3CT Assay for urokinase plasminogen activator (uPA) Biomarker Activity (AID 2283075); conditions: primary human keratinocytes with fibroblasts; actives raise or lower the signal
How it was run: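 Skin co-culture (keratinocytes + foreskin fibroblasts), human primary; 24 h post-dose; uPA by ELISA; gain/loss fit vs DMSO baseline.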

CD40, CD40 (gene 958) = assay: BSK_LPS_CD40: BioMAP Diversity Plus: LPS Assay for CD40 Biomarker Activity (AID 2283076); conditions: primary human HUVEC with PBMC; actives raise or lower the signal
How it was run: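 In the LPS system of human endothelial cells with peripheral blood mononuclear cells, CD40 levels were read by ELISA 24 h post-treatment. Signal changes in either direction were fitted against the DMSO baseline, with parallel SRB protein staining.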

[13] = read-out: E-selectin (Homo sapiens) (UniProt P16581); assay: BSK_LPS_Eselectin: BioMAP Diversity Plus: LPS Assay for Eselectin Biomarker Activity (AID 2283077); conditions: primary human HUVEC with PBMC; actives raise or lower the signal
How it was run: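 E-selectin ELISA on LPS-stimulated endothelial cell/PBMC co-cultures, read 24 h post-treatment; gains and losses fitted against DMSO. Parallel SRB staining (0.1% SRB after 10% TCA fixation, 560 nm) flags overt cytotoxicity.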

[14] = read-out: Interleukin-8 (IL8), CXCL8 (gene 3576); assay: BSK_LPS_IL8: BioMAP Diversity Plus: LPS Assay for Interleukin-8 (IL8) Biomarker Activity (AID 2283078); conditions: primary human HUVEC with PBMC; actives raise or lower the signal
How it was run: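 ELISA read-out of IL-8 after 24 h chemical treatment of LPS-activated endothelial/PBMC human primary co-cultures. Changes either up or down relative to DMSO; overt cytotoxicity checked by sulforhodamine B staining in parallel wells.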

[15] = BSK_LPS_SRB: Viability Assessment in the BioMAP Diversity Plus: LPS Assay (AID 2283079); conditions: primary human HUVEC with PBMC;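 note: total protein by sulforhodamine B absorbance as a cytotoxicity measure; measured one day after compound addition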
How it was run: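 SRB viability endpoint: cells fixed with 10% TCA, stained with 0.1% SRB, read at 560 nm, 24 h post-dose. HUVEC/PBMC co-culture; signal change in either direction scored relative to DMSO.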

[16] = read-out: Interleukin-1 alpha (IL1a), IL1A (gene 3552); assay: BSK_LPS_IL1a: BioMAP Diversity Plus: LPS Assay for Interleukin-1 alpha (IL1a) Biomarker Activity (AID 2283080); conditions: primary human HUVEC with PBMC; actives raise or lower the signal
How it was run: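 Readout is IL-1a level by ELISA, 24 h post-dose, fitted as gain or loss relative to DMSO. System: LPS-activated human primary co-culture of vascular endothelium and peripheral blood mononuclear cells, with parallel SRB total-protein cytotoxicity.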

[17] = read-out: Monocyte Chemoattractant Protein-1 (MCP1), CCL2 (gene 6347); assay: BSK_LPS_MCP1: BioMAP Diversity Plus: LPS Assay for Monocyte Chemoattractant Protein-1 (MCP1) Biomarker Activity (AID 2283081); conditions: primary human HUVEC with PBMC; actives raise or lower the signal;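 for AC50: secreted MCP-1 protein quantified by ELISA in culture supernatant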
How it was run: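 Secreted MCP-1 read by ELISA at 24 h post-dosing in an LPS-activated co-culture of endothelial cells with peripheral blood mononuclear cells. Fits run in both directions, DMSO as baseline; parallel SRB staining tracks overt cytotoxicity.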

[18] = BSK_LPS_PGE2: BioMAP Diversity Plus: LPS Assay for Prostaglandin E2 (PGE2) Biomarker Activity (AID 2283082); conditions: primary human HUVEC with PBMC; actives raise or lower the signal;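 for AC50: secreted prostaglandin E2 measured by ELISA in LPS-stimulated co-culture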
How it was run: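 Compounds were added to the LPS co-culture of endothelium and PBMC, and PGE2 was measured by ELISA after 24 h. Responses in either direction were fitted with DMSO as baseline.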

[19] = read-out: Macrophage colony-stimulating factor (MCSF), CSF1 (gene 1435); assay: BSK_LPS_MCSF: BioMAP Diversity Plus: LPS Assay for Macrophage colony-stimulating factor (MCSF) Biomarker Activity (AID 2283083); conditions: primary human HUVEC with PBMC; actives raise or lower the signal
How it was run: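 Bidirectional fitting against DMSO was applied to M-CSF levels read by ELISA at 24 h post-dose. The system pairs human umbilical vein endothelium with peripheral blood mononuclear cells; parallel SRB staining tracked cytotoxicity.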

Measured: AC50

Sequence of E-selectin (Homo sapiens) (P16581 whole entry, looked up): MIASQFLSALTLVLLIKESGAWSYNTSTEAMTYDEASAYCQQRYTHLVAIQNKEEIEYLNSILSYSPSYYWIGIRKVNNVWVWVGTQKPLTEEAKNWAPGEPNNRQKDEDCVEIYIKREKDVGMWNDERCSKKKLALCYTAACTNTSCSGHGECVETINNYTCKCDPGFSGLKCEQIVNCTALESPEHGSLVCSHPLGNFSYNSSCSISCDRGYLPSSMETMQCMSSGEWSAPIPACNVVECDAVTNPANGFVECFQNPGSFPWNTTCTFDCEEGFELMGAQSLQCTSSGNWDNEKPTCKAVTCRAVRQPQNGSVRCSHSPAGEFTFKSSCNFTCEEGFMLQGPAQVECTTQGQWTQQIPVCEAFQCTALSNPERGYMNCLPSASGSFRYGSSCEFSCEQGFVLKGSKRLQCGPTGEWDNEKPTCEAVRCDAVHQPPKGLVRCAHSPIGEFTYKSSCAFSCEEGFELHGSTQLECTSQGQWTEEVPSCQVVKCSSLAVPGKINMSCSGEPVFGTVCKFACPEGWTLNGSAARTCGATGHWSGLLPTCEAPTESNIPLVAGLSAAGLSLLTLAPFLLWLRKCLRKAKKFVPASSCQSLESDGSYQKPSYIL

CCN(Cc1cccc(S(=O)(=O)O)c1)c1ccc(C(=C2C=CC(=[N+](CC)Cc3cccc(S(=O)(=O)O)c3)C=C2)c2ccccc2S(=O)(=O)[O-])cc1
inactive: [1] | [2] | [3] | [4] | [5] | [6] | [7] | [8] | [9] | [10] | [11] | [12] | CD40, CD40 (gene 958) | [13] | [14] | [15] | [16] | [17] | [18] | [19]

OCCO
inactive: [1] | [2] | [3] | [4] | [5] | [6] | [7] | [8] | [9] | [11] | [12] | CD40, CD40 (gene 958) | [13] | [14] | [15] | [16] | [17] | [18] | [19]

Clc1cc(Cl)c2c(c1)N=C1CCCCCN1C2
inactive: [1] | [2] | [3] | [4] | [5] | [6] | [7] | [8] | [9] | [10] | [11] | [12] | CD40, CD40 (gene 958) | [13] | [14] | [15] | [16] | [17] | [18] | [19]

CN(C)C(=O)C1(N2CCCCC2)CCN(CC[C@@]2(c3ccc(Cl)c(Cl)c3)CN(C(=O)c3ccccc3)CCO2)CC1
active: [1] 29.2 µM | [2] 14.9 µM | [3] 12.3 µM | [4] 35.2 µM | [5] 31.3 µM | [6] 28.4 µM | [7] 34.3 µM | [8] 32.7 µM | [9] 29.8 µM | [10] 35 µM | [11] 25.5 µM | [12] 32.1 µM | CD40, CD40 (gene 958) 16.8 µM | [13] 29.2 µM | [14] 25.7 µM | [15] 18.9 µM | [16] 18.9 µM | [17] 25.2 µM | [19] 20.8 µM
inactive: [18]

CCCCCc1ccc(N)cc1
active: [5] 22 µM | [6] 24.4 µM | [8] 20.8 µM | [11] 13.7 µM | [18] 12 µM
inactive: [1] | [2] | [3] | [4] | [7] | [9] | [10] | [12] | CD40, CD40 (gene 958) | [13] | [14] | [15] | [16] | [17] | [19]
